FAS TE block: inhibitors of human fatty acid synthase thioesterase domain | P49327 | recombinant FAS-TE, OMFH fluorogenic substrate, fluorescence endpoint | inhibition, % at 15 µM | 360,000 tested, 0.67% active;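 active = compounds whose normalised, plate-corrected inhibition of enzyme fluorescence in the single-dose primary screen is 50% or more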
Furin inh: human furin inhibition; P09958; purified furin, fluorogenic substrate cleavage; inhibition, % at 20 µM or 30 µM; 220,000 tested, 0.061% active; AID 463115; in the data active = inhibition above about 25%
UBC9 SUMO inh: SUMOylation inhibition; AID 2006; HTRF SUMOylation assay, SAE1/SAE2 + UBC9, in vitro; inhibition, % at 35 µM; 290,000 tested, 0.36% active; in the data active = inhibition above about 50%, passing the limit was not always enough
PKD1 inh: inhibitors of human PKD1 kinase. Q15139. PKD1 kinase fluorescence polarization assay. inhibition, % (test concentration not listed). 200,000 tested, 0.056% active; in the data active = inhibition above about 50%
p97 inhibitor: human p97 ATPase inhibition. P55072. recombinant p97 ATPase, Kinase-Glo ATP luminescence, 3 h. inhibition, % at 8 µM. 220,000 tested, 0.42% active. AID 1481; in the data active = inhibition above about 15%
Target sequence (P55072 whole entry, looked up): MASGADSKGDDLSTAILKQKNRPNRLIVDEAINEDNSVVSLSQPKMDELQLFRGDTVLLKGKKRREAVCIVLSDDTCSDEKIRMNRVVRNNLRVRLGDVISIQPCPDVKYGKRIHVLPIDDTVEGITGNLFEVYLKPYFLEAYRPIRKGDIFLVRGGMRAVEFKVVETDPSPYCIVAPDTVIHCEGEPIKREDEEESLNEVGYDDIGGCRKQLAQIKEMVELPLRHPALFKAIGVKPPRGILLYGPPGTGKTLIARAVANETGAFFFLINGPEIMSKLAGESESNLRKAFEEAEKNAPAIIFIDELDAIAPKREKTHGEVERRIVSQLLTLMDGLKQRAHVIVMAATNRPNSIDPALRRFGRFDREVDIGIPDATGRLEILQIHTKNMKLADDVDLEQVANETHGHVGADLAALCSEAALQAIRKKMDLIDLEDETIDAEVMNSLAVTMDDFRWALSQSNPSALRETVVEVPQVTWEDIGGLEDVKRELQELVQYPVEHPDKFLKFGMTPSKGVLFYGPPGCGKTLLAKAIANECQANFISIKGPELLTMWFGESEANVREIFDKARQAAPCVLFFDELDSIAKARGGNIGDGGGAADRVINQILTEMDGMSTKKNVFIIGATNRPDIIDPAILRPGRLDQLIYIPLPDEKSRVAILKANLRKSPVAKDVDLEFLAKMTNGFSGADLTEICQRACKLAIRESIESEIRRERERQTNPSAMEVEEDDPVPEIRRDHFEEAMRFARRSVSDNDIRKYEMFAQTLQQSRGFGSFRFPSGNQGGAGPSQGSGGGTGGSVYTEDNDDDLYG
Redox H2O2 prof: compounds producing H2O2 with reducing agent – biochemical, NIH compound library profiling, artefact control for MLSCN library redox annotation, primary screen; 200,000 tested, 0.03% active; DTT-dependent redox cycling H2O2, phenol red/HRP absorbance; 100% = 100 µM peroxide control, 0% = buffer; activation, % at 10 µM;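 active = activation of at least 50% relative to the plate's high and low controls in the primary single-dose screen; inactive = activation below 50%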;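 note: compound incubated with DTT at 0.8 mM final as the reducing agent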
p97 confirm: confirmation of human p97 ATPase inhibitors; shares compounds with p97 inhibitor; recombinant p97 ATPase, Kinase-Glo ATP luminescence; AID 1517; 760 tested, 44% active; inhibition, % at 8 µM;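 active = percent inhibition of p97 ATPase above a set limit, the primary screen's mean plus 3 SD, cut at about 15% in these data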
Of the large screens only hits and unclear results are named; the others gave an inactive call (follow-up assays come after a bar, where shown); ! = not active in a repeat. Only some compounds are listed: those with a hit (about 1.2% of all), similar ones and a draw of the others.

CCOC(=O)C1=CN(Cc2ccco2)S(=O)(=O)N(CC)C1c1ccc(C(F)(F)F)cc1 (configuration not stated)	none (no result: Furin inh, UBC9 SUMO inh, PKD1 inh, p97 inhibitor, Redox H2O2 prof)
N#Cc1c(-c2ccco2)cc(-c2ccccc2)[nH]c1=O	p97 inhibitor 22 (no result: PKD1 inh, Redox H2O2 prof) | p97 confirm inactive
O=C(Nn1c(SCc2cccc([N+](=O)[O-])c2)nc2ccccc2c1=O)c1ccccc1	none
Cc1nnsc1Sc1cccc(C(F)(F)F)c1	p97 inhibitor 16 | p97 confirm inactive
COCCN1C(=O)C(=O)/C(=C(/O)c2ccc(S(=O)(=O)N3CCCCC3)cc2)C1c1ccc(O)c(OC)c1 (configuration not stated)	none (no result: Furin inh, PKD1 inh, p97 inhibitor, Redox H2O2 prof)
Cc1ccc(S(=O)(=O)N(Cc2ccccc2)c2ccccc2C(=O)NCc2ccco2)cc1	none
CCN1C(=O)N[C@@H](c2ccco2)C(C(=O)OC)=C1C	none (no result: Furin inh, UBC9 SUMO inh, PKD1 inh, p97 inhibitor, Redox H2O2 prof)
O=C1NC[C@@H](c2ccccc2)OC(=O)[C@H](Cc2ccc(F)cc2)C/C=C\C[C@@H]1CC(=O)N(CCO)Cc1ccccc1	none (no result: Furin inh, UBC9 SUMO inh, PKD1 inh, p97 inhibitor, Redox H2O2 prof)
CC(C)=CCC1=C(OCC(=O)O)C(=O)c2ccccc2C1=O	p97 inhibitor 32 (no result: PKD1 inh, Redox H2O2 prof) | p97 confirm 29
COCc1c(C(=O)NC2CCCCC2)sc2cccc(F)c12	none (no result: Furin inh, UBC9 SUMO inh, PKD1 inh, p97 inhibitor, Redox H2O2 prof)
CCOC(=O)c1[nH]c2ccc(Br)cc2c1NC(=O)CCN1CCCC(C)C1 (configuration not stated)	p97 inhibitor 17 (no result: FAS TE block) | p97 confirm inactive
O=C1NN(c2ccc(Cl)c(Cl)c2)C(=O)/C1=C/c1cccc(OC(=O)c2cccs2)c1	p97 inhibitor 19 (no result: FAS TE block) | p97 confirm inactive
O=C(CCCN1C(=O)/C(=C/c2ccco2)SC1=S)Nc1ccccc1C(=O)O	p97 inhibitor 22 (no result: PKD1 inh, Redox H2O2 prof) | p97 confirm inactive
CCn1c2ccccc2c2cc(NC(=O)CSc3nnc(-c4cccc(C)c4)o3)ccc21	p97 inhibitor 15 | p97 confirm 24
COc1ccc(C(C(=O)NC2CCCC2)N(C(=O)CNC(=O)c2ccco2)c2cccnc2)cc1 (configuration not stated)	none (no result: Furin inh, PKD1 inh, p97 inhibitor, Redox H2O2 prof)
O=C(Nc1nccs1)C1(c2ccc(Cl)cc2)CC1	none
COc1ccc(C(C)=O)cc1COC(=O)c1ccc(N)c([N+](=O)[O-])c1	p97 inhibitor 18 | p97 confirm 22
O=C(c1ccc([N+](=O)[O-])cc1)N(c1ccccn1)c1ccccn1	none
O=C(Oc1cccc(Nc2ncnc3ccccc23)c1)c1ccccc1Cl	p97 inhibitor 16 | p97 confirm 25
C=C1C2(C(=O)Nc3nccs3)CCC(C2)C1(C)C (configuration not stated)	p97 inhibitor 37 | p97 confirm inactive
COc1ccc(Cl)cc1NC(=O)C/C(C)=N/NC(=O)Cc1ccccc1	p97 inhibitor 15 | p97 confirm inactive
C=C1c2cccc(O)c2C(O)=C2C(=O)[C@]3(O)C(O)=C(C(N)=O)C(=O)[C@@H](N(C)C)[C@@H]3[C@@H](O)[C@H]12	UBC9 SUMO inh 93, p97 inhibitor 63 | p97 confirm inactive
Cc1ccc(C(C)C)c(OCC(=O)NN=C2CCCC(=O)C2)c1	none (no result: Furin inh, UBC9 SUMO inh, PKD1 inh, p97 inhibitor, Redox H2O2 prof)
CCCc1ccc(C2C3=C(CC(C)(C)CC3=O)NC3=C2C(=O)c2ccccc23)cc1 (configuration not stated)	none
O=C1c2cccc3c([N+](=O)[O-])ccc(c23)C(=O)N1c1ccccn1	none
CC(=O)Nc1ccc2cc3ccc(NC(C)=O)cc3nc2c1	p97 inhibitor 34 (no result: PKD1 inh, Redox H2O2 prof) | p97 confirm 24
COc1ccc(CCNC(=O)C2CCCN(S(C)(=O)=O)C2)cc1 (configuration not stated)	none (no result: Furin inh, PKD1 inh, p97 inhibitor, Redox H2O2 prof)
CCOC(=O)c1c(N)n(CCOC(=O)c2cccs2)c2nc3ccccc3nc12	p97 inhibitor 21 | p97 confirm inactive
CSc1c(CC(=O)NCCO)n(C)c2ccccc12	p97 inhibitor 17 | p97 confirm inactive
c1ccc(CNc2nc(-c3ccccc3)nc3ccccc23)cc1	none (no result: Furin inh, PKD1 inh, p97 inhibitor, Redox H2O2 prof)
Cc1cc(C2=NNC(=NCCc3ccccc3)SC2)c(C)n1-c1c(C)n(C)n(-c2ccccc2)c1=O	p97 inhibitor 16 (no result: PKD1 inh, Redox H2O2 prof) | p97 confirm inactive
O=c1c(-c2ccc([N+](=O)[O-])cc2)coc2c(O)c(O)ccc12	p97 inhibitor 18 (no result: PKD1 inh, Redox H2O2 prof) | p97 confirm 24
Cc1cccc2sc(NC(=O)c3cccc(S(=O)(=O)N4CCc5ccccc54)c3)nc12	none
Cc1cc(/C=C2\NC(=O)NC2=O)c(C)n1-c1ccc(N2CCOCC2)cc1	p97 inhibitor 17 (no result: PKD1 inh, Redox H2O2 prof) | p97 confirm inactive
Cc1ccc(S(=O)(=O)Nc2ccc3c(c2)CCC3)cc1	none
COc1ccccc1C(=O)N(C)c1nnc(-c2ccccc2)s1	none (no result: Furin inh, PKD1 inh, p97 inhibitor, Redox H2O2 prof)
COc1cccc(/C=C2\N=C(SC)SC2=O)c1OC	none
COc1cc2c(cc1OC)C(=O)N1[C@H]3c4ccccc4OC[C@@H]3[C@H](c3ccccc3)[C@]1(C)C(=O)N2	none (no result: Furin inh, UBC9 SUMO inh, PKD1 inh, p97 inhibitor, Redox H2O2 prof)
CCn1c2ccccc2c2cc(NC(=O)CSc3nccc(=O)[nH]3)ccc21	p97 inhibitor 20 | p97 confirm 29
O=c1nc(SCc2ccccc2Cl)nc(-c2ccc(Cl)cc2)[nH]1	none (no result: PKD1 inh, Redox H2O2 prof)
COC(=O)c1sc2nc(-c3ccco3)ccc2c1N	none
N=C1/C(=C\c2ccc(SCc3ccco3)o2)C(=O)N=C2SC=NN12	p97 inhibitor 18 (no result: UBC9 SUMO inh) | p97 confirm 16
O=C1C=C(Nc2ccccc2)c2ccccc2C1=O	none (no result: UBC9 SUMO inh)
CC(=O)OCC(=O)[C@@]1(O)CC[C@H]2[C@@H]3CCC4=CC(=O)C=C[C@]4(C)[C@@]3(F)[C@@H](O)C[C@@]21C	none (no result: Furin inh, UBC9 SUMO inh, PKD1 inh, p97 inhibitor, Redox H2O2 prof)
CC(=O)Oc1cc2c3c(c1)/C(=C1/SC(=S)NC1=O)C(=O)N3C(C)(C)C=C2C	p97 inhibitor 25 (no result: PKD1 inh, Redox H2O2 prof) | p97 confirm 45
N#C/C(=C(/O)CCl)c1nc(-c2ccccc2)cs1	p97 inhibitor 40 (no result: PKD1 inh, Redox H2O2 prof) | p97 confirm 38
Cc1ccc2cc(CCNS(=O)(=O)c3ccc(Br)cc3)c(=O)[nH]c2c1C	none (no result: Furin inh, PKD1 inh, p97 inhibitor, Redox H2O2 prof)
O=C1CCN2C=Nc3cccc4ccc1c2c34	UBC9 SUMO inh 66, p97 inhibitor 26 | p97 confirm inactive
CC(C)[C@H](NC(=O)Nc1ccccc1F)C(=O)O	p97 inhibitor 15 | p97 confirm inactive
COc1ccc2nc(C)cc(SCC(=O)NNC(=O)COc3ccccc3)c2c1	p97 inhibitor 15 | p97 confirm inactive
CCC12CN3CCN(CC(C3)/C1=N\NC(=O)c1ccc(F)cc1)C2	none
C=CCn1c(NC(=O)c2ccc(Br)o2)c(S(=O)(=O)c2ccccc2)c2nc3ccccc3nc21	p97 inhibitor 20 | p97 confirm inactive
CSc1nsc2nc(=O)c(/C=C3\C(C)=Nc4ccccc43)c(N)n12	p97 inhibitor 21 | p97 confirm 38
CCC(=O)Nc1cccc(-c2cn3ccsc3n2)c1	p97 inhibitor 15 | p97 confirm inactive
COc1ccc(CC(=O)NC(CC(=O)O)c2cccc([N+](=O)[O-])c2)cc1 (configuration not stated)	none
Cc1ccc(S(C)(=O)=O)cc1C(=O)Nc1ccc(S(=O)(=O)Nc2nccs2)cc1	none (no result: Furin inh, UBC9 SUMO inh, PKD1 inh, p97 inhibitor, Redox H2O2 prof)

High-throughput results: PubChem, several laboratories
